For 25 compounds, Potency results are on record in PubChem BioAssay (NCATS).

Results filed as inconclusive are left out. Activity calls are given as the source filed them. Calls follow the shape of the dose curve; as a rule, active = well fitted curve in the direction sought with a large enough effect; inconclusive = small, poorly fitted or top-dose-only effect, or another doubt; inactive = no such curve, though single readings can be large; an effect the other way counts as inactive or inconclusive.

Assay [1] in a line: qHTS of pediatric cancer cell lines to identify multiple opportunities for drug repurposing: Primary screen for SK-N-SH cells (AID 1347098). Also: nearly all actives have a fitted effect of over 65% in size. Also: potency is read from the fitted curve at half-maximal effect. The gist of the method: (§1)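 Cells (500-1,000/well) rested 5 h, then received compounds for 48 h; metabolically active cells were measured by CellTiter-Glo luminescence. Final concentrations spanned up to 46 µM (MIPE, 11-point) or 0.59 nM-46 µM (NPC, 8-point) in primary screens, 11-point in follow-ups.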

A short description of assay [2]: qHTS of pediatric cancer cell lines to identify multiple opportunities for drug repurposing: Primary screen for NB1643 cells (AID 1347099). Also: nearly all actives have a fitted effect of over 50% in size. An outline of the steps:
(§2)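 Quantitative HTS format: each compound titrated (MIPE 11 points from 0.78 nM, NPC 8 points from 0.59 nM) onto cells plated 5 hours earlier. After 48 h at 37 degrees C, CellTiter-Glo luminescence was recorded.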

A short description of assay [3]: qHTS of pediatric cancer cell lines to identify multiple opportunities for drug repurposing: Primary screen for LAN-5 cells (AID 1347100). Also: potency is read from the fitted curve at half-maximal effect. The gist of the method: (§3)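 Viability after 48 h compound treatment at 37C, 500-1,000 cells/well, read as ATP luminescence with CellTiter-Glo. Primary screens used 11-point (MIPE, 0.78 nM-46 µM) or 8-point (NPC, 0.59 nM-46 µM) final concentrations; follow-up screens used 11-point dilutions.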

A short description of assay [4]: qHTS of pediatric cancer cell lines to identify multiple opportunities for drug repurposing: Primary screen for BT-12 cells (AID 1347101). Also: nearly all actives have a fitted effect of over 25% in size. The gist of the method: as §1
Assay [5] is described as follows: qHTS of pediatric cancer cell lines to identify multiple opportunities for drug repurposing: Primary screen for Rh18 cells (AID 1347102). Also: nearly all actives have a fitted effect of over 65% in size. The gist of the method:
as §3

A short description of assay [6]: qHTS of pediatric cancer cell lines to identify multiple opportunities for drug repurposing: Primary screen for OHS-50 cells (AID 1347103). Also: nearly all actives have a fitted effect of over 40% in size. The gist of the method:
as §1

Assay [7] can be described thus: qHTS of pediatric cancer cell lines to identify multiple opportunities for drug repurposing: Primary screen for RD cells (AID 1347104). Also: nearly all actives have a fitted effect of over 55% in size. An outline of the steps:
as §2

The nature of assay [8]: qHTS of pediatric cancer cell lines to identify multiple opportunities for drug repurposing: Primary screen for MG 63 (6-TG R) cells (AID 1347105). Also: nearly all actives have a fitted effect of over 50% in size. An outline of the steps: as §2
A short description of assay [9]: qHTS of pediatric cancer cell lines to identify multiple opportunities for drug repurposing: Primary screen for Rh30 cells (AID 1347107). Also: series mostly up to about 46 µM; nearly all actives have a fitted effect of over 75% in size. An outline of the steps: as §3
The nature of assay [10]: qHTS of pediatric cancer cell lines to identify multiple opportunities for drug repurposing: Primary screen for control Hh wild type fibroblast cells (AID 1347106).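 Also: series mostly up to about 46 µM; a drop in luminescence marks cytotoxicity and a rise apparent proliferation; nearly all actives have a fitted effect of over 55% in size.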 An outline of the steps:
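Cells (500-1,000/well) in growth media were settled 5 h at 37 degrees C, then given compounds for 48 h. Viability was read as CellTiter-Glo luminescence. Primary runs used MIPE at 11 points (0.78 nM-46 µM) and NPC at 8 points (0.59 nM-46 µM); follow-ups used 11 points.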

Turning to `O=C(N[C@H]1N=C(c2ccccc2F)c2cccc3c2N(CC3)C1=O)c1cc2ccccc2[nH]1`, the Potency entry in [1], in [2], in assay [3], in assay [4], in assay [5] and in assay [6] was “inactive” throughout. Moreover, the Potency entry in assay [7], in [8] and in assay [9] was “inactive” throughout.

Consider `Cc1ccc(N=CN(C)C=Nc2ccc(C)cc2C)c(C)c1`, for which the Potency entry in assay [1], in assay [2], in assay [3], in assay [4], in [5] and in [6] was “inactive” each time. In addition, the Potency result in assay [7], in assay [8], in assay [10] and in assay [9] was “inactive” in each case.

With `COc1cc(CC#N)cc(OC)c1OC`, the Potency result in [1], in assay [2], in assay [3], in assay [4], in [5] and in assay [6] was “inactive” in each case. The Potency entry in assay [7] and in assay [10] was “inactive” in each case.

As for `CCCOC(=O)Cc1ccc(OCC(=O)N(CC)CC)c(OC)c1`, the Potency entry in assay [1], in assay [2], in [3], in assay [4], in assay [5] and in [6] was “inactive” throughout. The Potency result in [7], in assay [10] and in assay [9] was “inactive” each time.

In the case of `CCOC(=O)c1cncn1C(C)c1ccccc1` (stereo not drawn), the Potency result in assay [1], in [2], in assay [3], in [4], in assay [5] and in assay [6] was “inactive” each time. The Potency entry in assay [7], in [8] and in [9] was “inactive” throughout.

For the compound `CN(C)C(=O)Oc1cc(OC(=O)N(C)C)cc(C(O)CNC(C)(C)C)c1` (stereo not drawn), the Potency result in [1], in [2], in assay [3], in assay [4], in assay [5] and in assay [6] was “inactive” in each case. Moreover, the Potency entry in assay [7] and in [9] was “inactive” in each case.

Take `O=C(O)Cc1ccccc1`: the Potency entry in assay [1], in assay [2], in [3], in assay [4], in [5] and in [6] was “inactive” each time. Moreover, the Potency entry in assay [7], in [10] and in [9] was “inactive” each time.

Take `CCCC[N+]1(C)[C@@H]2CC(OC(=O)[C@H](CO)c3ccccc3)C[C@H]1[C@@H]1O[C@@H]12` (stereo partly drawn): the Potency result in assay [1], in assay [2], in assay [3], in [4], in assay [5] and in assay [6] was “inactive” each time. The Potency entry in assay [7], in assay [10] and in assay [9] was “inactive” throughout.

Regarding `CC(C)(O)C(Cl)(Cl)Cl`, the Potency entry in assay [1], in assay [2], in assay [3], in assay [4], in assay [5] and in [6] was “inactive” each time. Moreover, the Potency entry in [7] and in assay [8] was “inactive” throughout.

Regarding `COP(=O)(OC)OC=C(Cl)Cl`, the Potency result in assay [1], in [2], in assay [3], in assay [4], in [5] and in assay [6] was “inactive” each time. Further, the Potency entry in assay [7], in assay [8], in [10] and in assay [9] was “inactive” throughout.

As for `CCOC(=O)NC(O)C(Cl)(Cl)Cl` (stereo not drawn), the Potency result in assay [1], in assay [2], in assay [3], in assay [4], in [5] and in assay [6] was “inactive” each time. The Potency result in assay [7], in [8], in assay [10] and in assay [9] was “inactive” in each case.

In the case of `CCOC(=O)C1(c2ccccc2)CCN(CCc2ccc(N)cc2)CC1`, the Potency entry in [1], in [2], in assay [3], in assay [4], in [5] and in assay [6] was “inactive” each time. Further, the Potency entry in assay [7], in assay [8], in assay [10] and in assay [9] was “inactive” throughout.

`O=C(O)c1nn(Cc2ccc(Cl)cc2Cl)c2ccccc12`: the Potency entry in assay [1], in assay [2], in [3], in assay [4], in assay [5] and in assay [6] was “inactive” in each case. Further, the Potency result in assay [7], in assay [10] and in assay [9] was “inactive” each time.

On to `CCOC(=O)NC(C)(C)Cc1ccc(Cl)cc1`, for which the Potency result in assay [1], in [2], in assay [3], in [4], in assay [5] and in assay [6] was “inactive” throughout. Besides, the Potency result in assay [7], in [8], in [10] and in [9] was “inactive” throughout.

In the case of `CCOC(=O)C(c1c(O)c2ccccc2oc1=O)c1c(O)c2ccccc2oc1=O`, the Potency result in assay [1], in [2], in assay [3], in assay [4], in [5] and in [6] was “inactive” in each case. Moreover, the Potency result in assay [7], in assay [10] and in assay [9] was “inactive” throughout.

Regarding `COCC(=O)N(c1c(C)cccc1C)C(C)C(=O)OC` (stereo not drawn), the Potency entry in assay [1], in assay [3], in [4], in [5], in assay [6] and in assay [7] was “inactive” each time. Besides, the Potency result in [8], in assay [10] and in assay [9] was “inactive” throughout.

Turning to `CCCN(CCC)CCc1c[nH]c2ccccc12`, the Potency entry in assay [1], in assay [3], in assay [4], in [5], in [8] and in [10] was “inactive” each time.

`C[C@H]1CNCCc2ccc(Cl)cc21`: the Potency entry in assay [1], in assay [2], in assay [3], in assay [4], in [5] and in assay [7] was “inactive” in each case.

In the case of `CN(C)CCc1c[nH]c2cccc(O)c12`, the Potency is 35 µM (active) in assay [1] and 38.2 µM (active) in assay [3]. The Potency entry in [2], in [4], in assay [5], in assay [6], in assay [8] and in [10] was “inactive” in each case. Moreover, the Potency result in assay [9] is “inactive”.

In the case of `CCS(=O)(=O)C(C)(C)S(=O)(=O)CC`, the Potency entry in assay [1], in assay [3], in [4], in assay [5], in assay [6] and in [7] was “inactive” in each case. In addition, the Potency entry in [10] and in [9] was “inactive” in each case.

In the case of `CC(Cc1ccccc1)NCc1ccccc1Cl` (stereo not drawn), the Potency entry in assay [1], in [2], in assay [3], in assay [4], in assay [5] and in assay [7] was “inactive” throughout. Besides, the Potency result in assay [8], in assay [10] and in [9] was “inactive” in each case.

With `COc1cc(C[C@@H](C)N)c(OC)cc1C`, the Potency entry in assay [1], in [2], in assay [3], in assay [5], in assay [7] and in assay [8] was “inactive” throughout. Further, the Potency entry in assay [10] and in assay [9] was “inactive” each time.

On to `CC[C@H]1C[C@@H]2C[C@H]3c4[nH]c5ccc(OC)cc5c4CCN(C2)[C@@H]13`, for which the Potency in assay [1] was 30.9 µM (active). For the same compound, the Potency entry in [2], in assay [5] and in assay [10] was “inactive” in each case.

With `O=c1n(Cl)c(=O)n(Cl)c(=O)n1Cl`, the Potency result in assay [1], in assay [3], in [4], in assay [5], in [6] and in [7] was “inactive” each time. The Potency result in [8], in assay [10] and in assay [9] was “inactive” each time.

Regarding `CCc1ccc(C2CCNCC2)cc1`, the Potency result in [1], in assay [2], in [3], in [4], in assay [5] and in assay [7] was “inactive” in each case. The Potency entry in [8] and in [10] was “inactive” throughout.
